We go through 39 compounds from PubChem BioAssay AID651582 (Sanford-Burnham Center for Chemical Genomics, 2012).

SMILES strings stand for the structures. “And” between values parts separate entries of the source, which are not always exact repeats. Identical values can stand only once. Screen size: about 230,000 compounds; about 1,500 (0.65%) were called active.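 Rule for the calls: active = pattern-corrected inhibition of lipid staining of at least 50% with the nuclear-stain viability signal not falling by more than 50%; inactive = the rest, inconclusive results apart.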 This excerpt belongs to a sample that is enriched for actives. Some structures have more than one record in an assay (separate samples or runs), and their calls can disagree.

The assay can be described thus: TAG lipid buildup reduction in H9c2 cells – cell-based, uHTS, fluorescence, primary screen (AID 651582).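 For inhibition: 0% = DMSO wells and 100% = triacsin C control wells.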 The conditions noted are these: Nile Red lipid (TAG) fluorescence, at 12.5 µM, cells loaded with 200 µM oleic acid; DAPI nuclei signal change (viability), lower = more cytotoxic: measured here: DAPI nuclei count viability; inhibition: stronger effect = higher value.
Consider `CC1O[C@@H](OC2C(O)C(C)O[C@H](OC(=O)[C@]34CCC(C)(C)C[C@H]3C3=CCC5[C@@]6(C)CC(O)C(O[C@@H]7OC(CO)C(O)[C@@H](O)[C@@H]7O)[C@@](C)(C(=O)O)C6CC[C@@]5(C)[C@]3(CO)CC4)C2O[C@H]2OC(C)[C@@H](O[C@@H]3OCC(O[C@@H]4OC(CO)C(O)[C@H](O)C4O)[C@@H](O)[C@@H]3O)[C@H](O)C2O)C(O)C(O)C1O` (stereo partly drawn), for which the DAPI nuclei signal change (viability), lower = more cytotoxic was -3.05% and the inhibition is 18.4% (inactive).

`Cc1ccc(Sc2cc(N3CCOCC3)nc(-c3ccccc3)n2)cc1`: the DAPI nuclei signal change (viability), lower = more cytotoxic was -0.706% and the inhibition was 55.1% (active).

As to `O=C(CN1C(=O)NC2(CCOc3ccccc32)C1=O)Nc1cccc([N+](=O)[O-])c1` (stereo not drawn), the DAPI nuclei signal change (viability), lower = more cytotoxic is -0.437% and the inhibition was 29.8% (inactive).

Regarding `O=C(CSc1c2c(nc3ccc(Cl)cc13)CCCC2)NCc1ccco1`, the DAPI nuclei signal change (viability), lower = more cytotoxic is 13.7% and the inhibition is 2.61% (inactive).

With `COc1cccc2sc(N(CCCN(C)C)C(=O)C(c3ccccc3)c3ccccc3)nc12`, the DAPI nuclei signal change (viability), lower = more cytotoxic is -45.3% and the inhibition is 117% (active).

Regarding `CN1CCn2cnc(C(=O)NCC(=O)OC(C)(C)C)c2C1=O`, the DAPI nuclei signal change (viability), lower = more cytotoxic is -1.68% and the inhibition was -2.56% (inactive).

In the case of `COc1cc(NC(=O)c2cncc(-c3ccc(C#N)cc3)c2)cc(C(=O)Nc2cccc(C(F)(F)F)c2)c1`, the DAPI nuclei signal change (viability), lower = more cytotoxic is 0.0489% and -1.97%; the inhibition was -19.1% (inactive) and 61.3% (active).

Take `COc1ccc2nc(SCC(=O)Nc3c(C)cc(C)cc3C)[nH]c2c1`: the DAPI nuclei signal change (viability), lower = more cytotoxic came to -8.51% and the inhibition is 24.4% (inactive).

Turning to `OCc1ccc(OCCCOc2cccc3cccnc23)cc1`, the DAPI nuclei signal change (viability), lower = more cytotoxic was 12.3% and the inhibition was -32.6% (inactive).

For the compound `CC(=O)c1ccc(Oc2cc(C)nc(-n3nc(C)cc3C)n2)cc1`, the DAPI nuclei signal change (viability), lower = more cytotoxic is -32.4% and the inhibition was 61.3% (active).

Regarding `CCCOc1ccccc1C1CC(=O)Nc2cc3c(cc21)OCO3` (stereo not drawn), the DAPI nuclei signal change (viability), lower = more cytotoxic worked out at -7.65% and the inhibition was 28.7% (inactive).

Regarding `CCCCN1C(=O)/C(=C/C=C2/C=Cc3ccccc3N2CC)SC1=S`, the DAPI nuclei signal change (viability), lower = more cytotoxic is 10.9% and the inhibition is 87.8% (active).

`CN1CCC(N(C)S(=O)(=O)c2ccc(NC(=O)c3cccc(C#N)c3)cc2)CC1`: the DAPI nuclei signal change (viability), lower = more cytotoxic stood at -3.7% and the inhibition was 15.9% (inactive).

`O=C(NCCN1CCOCC1)c1ccc2c(c1)ncn2C1CCCC1`: the DAPI nuclei signal change (viability), lower = more cytotoxic worked out at 1.89% and the inhibition is -0.366% (inactive).

As to `Cc1ccccc1OCC(=O)Nc1ccc2c(c1)ncn2C`, the DAPI nuclei signal change (viability), lower = more cytotoxic turned out to be 5.22% and the inhibition is 2.71% (inactive).

With `CCN(CC)C(=O)CN(c1cccc([N+](=O)[O-])c1)S(=O)(=O)c1ccccc1`, the DAPI nuclei signal change (viability), lower = more cytotoxic was -11.2% and the inhibition is 5.09% (inactive).

With `CC1(c2ccccc2)CC(C)(C)N(C(=O)c2cc([N+](=O)[O-])cc([N+](=O)[O-])c2)c2ccccc21` (stereo not drawn), the DAPI nuclei signal change (viability), lower = more cytotoxic was -2.38% and the inhibition was 54.1% (active).

Take `Cc1cc(NC(=O)CSc2nc3c(cc2C#N)CCCCC3)no1`: the DAPI nuclei signal change (viability), lower = more cytotoxic is 24% and the inhibition was 6.4% (inactive).

`CCN(CC)CCN(C(=O)c1ccc2c(c1)CCCC2)c1nc2c(OC)cccc2s1`: the DAPI nuclei signal change (viability), lower = more cytotoxic is 40% and the inhibition is -1.62% (inactive).

As for `NC(=O)c1ncn([C@@H]2O[C@H](CN=C3NS(=O)(=O)c4ccccc43)[C@@H](O)[C@H]2O)n1`, the DAPI nuclei signal change (viability), lower = more cytotoxic was -1.84% and the inhibition was 13.5% (inactive).

As to `COc1cccc(NC(=O)c2cc(S(=O)(=O)N3CCc4ccccc43)cn2C)c1`, the DAPI nuclei signal change (viability), lower = more cytotoxic is -2.57% and the inhibition is -1.15% (inactive).

As to `COc1ccc(-c2ccc3c(c2)C2CC3CCN2CCC#N)cc1` (stereo not drawn), the DAPI nuclei signal change (viability), lower = more cytotoxic is 3.73% and the inhibition was -6.07% (inactive).

Take `CCCn1c(N)c(C(=O)CSc2nnc3n2CCCCC3)c(=O)[nH]c1=O`: the DAPI nuclei signal change (viability), lower = more cytotoxic was 5.45% and the inhibition was -8.3% (inactive).

For the compound `CC(C)C[C@H](CO)Nc1nc(N(C)c2cccc(Cl)c2)c2ncn(C(C)C)c2n1`, the DAPI nuclei signal change (viability), lower = more cytotoxic came out at -1.92% and the inhibition was -3.43% (inactive).

Turning to `CC(C)CCOc1ccc(C(=O)Nc2cc(S(=O)(=O)N3CCOCC3)ccc2N2CCOCC2)cc1`, the DAPI nuclei signal change (viability), lower = more cytotoxic was -52.3% and the inhibition was 65.1% (inactive).

Consider `NC(=O)c1ccccc1N(Cc1ccccc1)S(=O)(=O)c1ccccc1`, for which the DAPI nuclei signal change (viability), lower = more cytotoxic is -8.47% and the inhibition was 2.63% (inactive).

As for `CN(Cc1ccc(CNC[C@H]2O[C@@H](n3cnc4c(N)ncnc43)[C@H](O)[C@@H]2O)o1)S(C)(=O)=O`, the DAPI nuclei signal change (viability), lower = more cytotoxic is 2.25% and the inhibition is 3.67% (inactive).

For the compound `CCC(=O)N1CCN(c2ccccc2NC(=O)COc2cccc(C)c2C)CC1`, the DAPI nuclei signal change (viability), lower = more cytotoxic came to -0.0457% and the inhibition is -24.8% (inactive).

`O=C(NN=Cc1ccccc1)c1ccccc1`: the DAPI nuclei signal change (viability), lower = more cytotoxic was determined as 1.87% and the inhibition was -3.23% (inactive).

As to `COc1cc(OC)c2ccc(=O)oc2c1C(CCN1CCN(c2ccccc2)CC1)c1ccc2c(c1)OCO2` (stereo not drawn), the DAPI nuclei signal change (viability), lower = more cytotoxic was 10.1% and the inhibition is 25.2% (inactive).

`CSc1nc2ccc(NC(=O)c3c(F)cccc3F)cc2s1`: the DAPI nuclei signal change (viability), lower = more cytotoxic is 1.73% and the inhibition is -11.3% (inactive).

`Cc1cc(N2CCN(c3ccccc3)CC2)nc(N2CCOCC2)n1`: the DAPI nuclei signal change (viability), lower = more cytotoxic was -3.71% and the inhibition is 14.3% (inactive).

Consider `Cc1cc(NC(=O)CSc2ncc(C(F)(F)F)cc2Cl)no1`, for which the DAPI nuclei signal change (viability), lower = more cytotoxic was -5.5% and the inhibition is 0.466% (inactive).

For `COc1ccc(C(=O)OCC(=O)Nc2cc(C)on2)cc1F`, the DAPI nuclei signal change (viability), lower = more cytotoxic was -5.17% and the inhibition is 7.73% (inactive).

Regarding `COc1ccc(S(=O)(=O)N2CCN(CC(=O)NCC3(N4CCOCC4)CCCCC3)CC2)cc1`, the DAPI nuclei signal change (viability), lower = more cytotoxic is -5.18% and the inhibition is -1.89% (inactive).

On to `C=CCC[C@@H](Cc1ccc(F)cc1)C(=O)OC[C@H](Cc1c[nH]c2ccccc12)NC(=O)[C@@H](CC=C)CC(=O)N(CCO)Cc1ccccc1`, for which the DAPI nuclei signal change (viability), lower = more cytotoxic is -6.98% and the inhibition is 68% (active).

Turning to `CC(=O)Nc1ccc2nc(NC(=O)CS(=O)(=O)c3ccc(F)cc3)sc2c1`, the DAPI nuclei signal change (viability), lower = more cytotoxic is -3.72% and the inhibition is -0.551% (inactive).

Take `O=C(Nc1nc(-c2ccncc2)cs1)C1COc2ccccc2O1` (stereo not drawn): the DAPI nuclei signal change (viability), lower = more cytotoxic is -38.7% and the inhibition is 50.4% (active).

On to `O=C1OCC2=C1C(c1ccc(Cl)cc1)c1cc3c(cc1O2)OCO3` (stereo not drawn), for which the DAPI nuclei signal change (viability), lower = more cytotoxic is 6.8% and the inhibition is 11% (inactive).
